Data on ten molecules can be found in PubChem BioAssay (NCATS).

Results filed as inconclusive are left out. Activity calls are given as the source filed them. Unless noted, calls follow the shape of the dose curve; as a rule, active = well fitted cell-killing curve with a large enough effect; inconclusive = small, poorly fitted or top-dose-only effect; inactive = flat fitted curve, though single readings scatter.

Assay [1] in a line: Cell Viability - LYMP2-020 (AID 986).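 Also: series mostly up to about 92 µM; plate controls were DMSO only for no effect and tetraoctylammonium bromide at 92 µM for full effect; nearly all actives have a fitted effect of over 55% in size.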 Put shortly: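 Human lymphoblastoid LYMP2-020 cells (2500/well) preincubated 5 h at 37 C, then treated 24 h at 37 C. Viability measured as intracellular ATP by CellTiter-Glo luminescence after 30 min at room temperature; AC50 from Hill fits.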
Assay [2] is described as follows: Cell Viability - LYMP2-022 (AID 987).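 Also: 0% = DMSO alone and full effect = tetraoctylammonium bromide at 92 µM; nearly all actives have a fitted effect of over 55% in size.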 The method in brief: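 LYMP2-022 lymphoblastoid cells (2500/well, complete medium) were treated with compounds for 24 hours at 37 C; intracellular ATP was then read by CellTiter-Glo luminescence after 30 min at room temperature. AC50 values were derived from Hill-equation fits.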
The nature of assay [3]: Cell Viability - LYMP2-024 (AID 988).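 Also: plate controls were DMSO only for no effect and 92 µM tetraoctylammonium bromide for full effect; nearly all actives have a fitted effect of over 60% in size.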 The method in brief:
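Human lymphoblastoid LYMP2-024 cells (2500/well) rested 5 hr, then treated with compound for 24 hr at 37 C in complete medium. Viability was measured as intracellular ATP by CellTiter-Glo luminescence. AC50 values came from Hill-equation fits.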

Assay [4] is described as follows: Cell Viability - LYMP2-026 (AID 989). Also: % is scaled to controls: 0 for no effect and ±100 for the full control effect; nearly all actives have a fitted effect of over 50% in size. The method in brief: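 Human lymphoblastoid LYMP2-026 cells, 2500/well, exposed to compound 24 h at 37 C in complete medium. Viability as intracellular ATP by CellTiter-Glo luminescence; AC50 from Hill fits of qHTS concentration-response.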
A short description of assay [5]: Cell Viability - LYMP1-002 - Assay at 24 hr (AID 993). Also: % is scaled to controls: 0 for no effect and ±100 for the full control effect. Put shortly:
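Human lymphoblastoid LYMP1-002 cells (2500/well) treated 24 h at 37 °C; viability as intracellular ATP by CellTiter-Glo luminescence. Tetraoctylammonium bromide as positive control; AC50 from Hill-equation fits of qHTS concentration-response.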

A short description of assay [6]: Cell Viability - LYMP1-002 - Assay at 40 hr (AID 994).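 Also: 0% = DMSO only and full inhibition = 92 µM tetraoctylammonium bromide; nearly all actives have a fitted effect of over 60% in size.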 Put shortly: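 LYMP1-002 human lymphoblastoid cells (2500/well, complete medium) were treated with compounds for 40 hr at 37 C. Intracellular ATP was measured by CellTiter-Glo luminescence, and AC50 values came from Hill-equation fits of concentration-response data; tetraoctylammonium bromide was the positive control.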

Assay [7] is described as follows: qHTS Assay for Identification of Small Molecule Inducers of Hypoxia Response (AID 2120; active = well fitted curve in the direction sought with a large enough effect in the signal ratio, with a control signal flat, not every such curve was filed as active; the % refers to the signal ratio; also: 0% is about no effect). The method in brief:
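HRE-bla ME-180 cells in Opti-MEM with 0.5% dialyzed FBS, pre-plated 4-5 h, then compound titration for 17 h at 37 degrees Celsius. CCF4 loaded 2.5 h at room temperature; 460/530 nm ratio gave %Activity and AC50 for induction.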
For orientation: In qHTS, concentration-response curves come from the screen itself.

The target in assay [8] is Estrogen receptor (Homo sapiens) (UniProt P03372). As to the kind of experiment: qHTS assay for small molecule antagonists of estrogen receptor alpha signaling (AID 588513; active = well fitted curve in the direction sought with a large enough effect in the signal ratio, with a control signal flat, not every such curve was filed as active; the % refers to the signal ratio; also: % is scaled to controls: 0 for no effect and ±100 for the full control effect). Put shortly:
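Beta-lactamase reporter, antagonist mode, HEK 293 GripTite cells; 0.5nM E2 stimulus, 18 h, 37 C; CCF4 dye 2 h RT; fluorescence. IC50 and efficacy from Hill fits, normalized to E2 and DMSO.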

Assay [9] addresses Bile acid receptor (Homo sapiens) (UniProt Q96RI1). Nature of the assay: qHTS assay for small molecule antagonists of farnesoid X receptor signaling (AID 588526; calls by dose curve; also: % is scaled to controls: 0 for no effect and ±100 for the full control effect). The method in brief:
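Antagonist mode: titrated compounds tested against chenodeoxycholic acid stimulation (normalized to 50 uM CDCA and DMSO) in GeneBLAzer HEK293T cells for 16 h. Beta-lactamase read by CCF4 fluorescence; IC50 from Hill fits.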

Assay [10] concerns the target Glucocorticoid receptor (Homo sapiens) (UniProt P04150). As to the kind of experiment: qHTS assay for small molecule agonists of glucocorticoid receptor signaling (AID 588532; active = well fitted curve in the direction sought with a large enough effect in the signal ratio, with a control signal flat; the % refers to the signal ratio;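 also: 100% = dexamethasone at 0.1 µM and 0% = DMSO only wells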). The note with it: HeLa MMTV-bla, beta-lactamase ratio, agonist, 18 h; stronger effect = higher value; percent of dexamethasone control, DMSO zero. Put shortly: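 Cells were plated and rested 3-5 h at 37 C, compounds were added in titration and incubated 18 h, then CCF4 substrate was loaded for 2 h at RT before reading blue/green fluorescence. EC50 came from Hill-equation fitting.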

Assay [11] has the same target. As to the kind of experiment: qHTS assay for small molecule antagonists of glucocorticoid receptor signaling (AID 588533; active = well fitted inhibition curve with a large enough effect in the signal ratio, with a control signal flat, not every such curve was filed as active; the % refers to the signal ratio; also: % is scaled to controls: 0 for no effect and ±100 for the full control effect). The method in brief:
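Antagonist-mode qHTS: compound titrations added to GRE-bla HeLa cells, then dexamethasone 2 nM final; 18 h, 37 C. CCF4 FRET fluorescence normalized to dexamethasone and DMSO; IC50 from Hill fit.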

Assay [12] can be described thus: qHTS assay for small molecule antagonists of peroxisome proliferator-activated receptor delta signaling (AID 588535; active = well fitted inhibition curve with a large enough effect in the signal ratio, with a control signal flat, not every such curve was filed as active; the % refers to the signal ratio;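 as to max response: cells co-treated with a PPAR-delta agonist as stimulator during compound exposure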). As to conditions: HEK293T PPARd-UAS-bla, beta-lactamase FRET ratio, 18 h; 460 nm channel. The method in brief:
(§1)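 Antagonist-mode beta-lactamase reporter (GeneBLAzer PPAR-delta-UAS-bla) in HEK293T cells, 2% charcoal/dextran FBS, 4000 cells/well. Compound titrations, 18 h at 37 C; CCF4 ratio read, IC50 and efficacy from Hill fits.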

The target of assay [13] is Peroxisome proliferator-activated receptor delta (Homo sapiens) (UniProt Q03181). The description is as above. The method in brief: as §1
Sequence of Peroxisome proliferator-activated receptor delta (Homo sapiens) (Q03181 whole entry, looked up): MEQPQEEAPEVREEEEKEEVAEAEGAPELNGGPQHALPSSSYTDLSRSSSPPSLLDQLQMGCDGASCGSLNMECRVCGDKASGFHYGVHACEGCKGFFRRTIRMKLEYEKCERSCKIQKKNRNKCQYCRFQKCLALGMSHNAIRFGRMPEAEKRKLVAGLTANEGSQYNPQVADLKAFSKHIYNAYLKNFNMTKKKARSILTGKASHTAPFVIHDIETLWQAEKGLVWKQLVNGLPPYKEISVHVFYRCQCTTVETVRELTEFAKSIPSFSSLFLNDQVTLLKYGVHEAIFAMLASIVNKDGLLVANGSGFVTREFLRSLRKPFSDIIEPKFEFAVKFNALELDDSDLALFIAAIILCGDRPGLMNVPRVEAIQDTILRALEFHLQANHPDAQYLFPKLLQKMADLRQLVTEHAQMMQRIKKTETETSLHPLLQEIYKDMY
Assay [14] has as its target Peroxisome proliferator-activated receptor gamma (Homo sapiens) (UniProt P37231). As to the kind of experiment: qHTS assay for small molecule agonists of peroxisome proliferator-activated receptor gamma signaling (AID 588536; active = well fitted curve in the direction sought with a large enough effect in the signal ratio, with a control signal flat, not every such curve was filed as active; the % refers to the signal ratio;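 also: 0% = DMSO basal wells and 100% = rosiglitazone at 2 µM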). The method in brief:
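GeneBLAzer PPAR-gamma-UAS-bla HEK293 cells in 1% charcoal/dextran-treated FBS medium were treated 16 h at 37 C with compounds. Beta-lactamase activity was read by CCF4 ratio (460/530 nm). Response was normalized to 2 uM rosiglitazone (100%) and DMSO, then Hill-fitted for EC50 and efficacy.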

For assay [15] the target is unchanged. Nature of the assay: qHTS assay for small molecule antagonists of peroxisome proliferator-activated receptor gamma signaling (AID 588537; active = well fitted inhibition curve with a large enough effect in the signal ratio, with a control signal flat, not every such curve was filed as active; the % refers to the signal ratio;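 also: reporter cells co-stimulated with 50 nM rosiglitazone agonist during compound treatment; % of control where 0% means no effect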). The method in brief: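 PPARγ-UAS-bla HEK293 cells (3000/well) in 1% charcoal/dextran-stripped FBS are treated with compound, then stimulated with 50 nM rosiglitazone for 16 h at 37 °C. Read-out is CCF4 β-lactamase fluorescence after 2 h at RT. IC50 comes from Hill fits normalised to rosiglitazone and DMSO.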

In assay [16] the target is Vitamin D3 receptor (Homo sapiens) (UniProt P11473). As to the kind of experiment: qHTS assay for small molecule antagonists of vitamin D receptor signaling (AID 588541; calls by dose curve). The method in brief:
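VDR-UAS-bla HEK293T cells in 2% charcoal-stripped FBS were stimulated with 1-alpha,25-dihydroxyvitamin D3 (3 nM final) plus compound for 16 h at 37 C. The beta-lactamase CCF4 readout was normalized to 50 nM agonist and DMSO, and Hill fits gave IC50.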

For assay [17] the target is unchanged. As to the kind of experiment: qHTS assay for small molecule agonists of vitamin D receptor signaling (AID 588543; calls by dose curve;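 also: 0% = DMSO basal and 100% = reference agonist control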). The method in brief: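 β-lactamase reporter, VDR-UAS-bla HEK293T, agonist mode. Cells plated 5 h at 37 °C, compound titration 16 h at 37 °C, CCF4 dye 2 h RT, ratio 460/530 nm. Hill fit → EC50, efficacy vs 50 nM 1α,25-(OH)2D3.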
In assay [18] the target is Estrogen receptor (Homo sapiens) (UniProt P03372). As to the kind of experiment: qHTS assay for small molecule agonists of estrogen receptor alpha signaling (AID 588514; calls by dose curve;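 also: 0% = vehicle only and 100% = reference agonist; nearly all actives have a fitted effect of over 70% in size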). Put shortly: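 ER-alpha-UAS-bla GripTite HEK293 cells, 5000/well in 2% charcoal/dextran-stripped FBS medium, treated with compound titrations 18 h at 37 C. CCF4 beta-lactamase read by fluorescence after 2 h RT; normalised to 20 nM 17-beta-estradiol (100%) and DMSO (0%), Hill fit for EC50 and efficacy.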
Sequence of Estrogen receptor (Homo sapiens) (P03372 whole entry, looked up): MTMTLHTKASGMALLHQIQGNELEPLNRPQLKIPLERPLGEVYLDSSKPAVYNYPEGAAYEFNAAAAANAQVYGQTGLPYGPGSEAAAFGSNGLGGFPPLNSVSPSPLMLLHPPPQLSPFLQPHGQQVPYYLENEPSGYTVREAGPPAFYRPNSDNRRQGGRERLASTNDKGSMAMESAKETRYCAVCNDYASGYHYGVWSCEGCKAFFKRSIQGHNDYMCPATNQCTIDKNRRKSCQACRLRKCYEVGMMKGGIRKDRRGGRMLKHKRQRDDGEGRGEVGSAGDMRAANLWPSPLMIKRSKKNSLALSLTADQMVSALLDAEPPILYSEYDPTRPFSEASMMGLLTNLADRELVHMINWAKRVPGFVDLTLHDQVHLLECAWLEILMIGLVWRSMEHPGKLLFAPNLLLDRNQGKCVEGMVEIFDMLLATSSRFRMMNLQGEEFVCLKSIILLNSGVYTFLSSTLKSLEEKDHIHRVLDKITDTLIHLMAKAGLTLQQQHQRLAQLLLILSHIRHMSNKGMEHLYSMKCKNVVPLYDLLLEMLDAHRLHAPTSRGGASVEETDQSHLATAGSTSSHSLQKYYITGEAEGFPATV

Sequence of Peroxisome proliferator-activated receptor gamma (Homo sapiens) (P37231 whole entry, looked up): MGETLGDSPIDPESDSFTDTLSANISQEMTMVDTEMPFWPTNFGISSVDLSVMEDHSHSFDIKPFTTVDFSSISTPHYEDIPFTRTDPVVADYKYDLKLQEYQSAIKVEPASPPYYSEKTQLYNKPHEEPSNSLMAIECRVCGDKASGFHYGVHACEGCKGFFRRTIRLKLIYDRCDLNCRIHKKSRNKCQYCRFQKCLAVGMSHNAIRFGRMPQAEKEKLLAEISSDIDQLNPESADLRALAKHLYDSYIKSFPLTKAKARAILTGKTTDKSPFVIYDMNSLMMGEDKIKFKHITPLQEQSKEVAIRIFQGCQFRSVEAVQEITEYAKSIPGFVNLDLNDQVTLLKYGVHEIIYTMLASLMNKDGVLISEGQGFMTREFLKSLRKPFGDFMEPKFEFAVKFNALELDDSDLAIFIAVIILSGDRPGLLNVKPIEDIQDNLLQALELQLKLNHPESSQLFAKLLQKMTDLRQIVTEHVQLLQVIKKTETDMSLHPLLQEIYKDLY
Sequence of Glucocorticoid receptor (Homo sapiens) (P04150 whole entry, looked up): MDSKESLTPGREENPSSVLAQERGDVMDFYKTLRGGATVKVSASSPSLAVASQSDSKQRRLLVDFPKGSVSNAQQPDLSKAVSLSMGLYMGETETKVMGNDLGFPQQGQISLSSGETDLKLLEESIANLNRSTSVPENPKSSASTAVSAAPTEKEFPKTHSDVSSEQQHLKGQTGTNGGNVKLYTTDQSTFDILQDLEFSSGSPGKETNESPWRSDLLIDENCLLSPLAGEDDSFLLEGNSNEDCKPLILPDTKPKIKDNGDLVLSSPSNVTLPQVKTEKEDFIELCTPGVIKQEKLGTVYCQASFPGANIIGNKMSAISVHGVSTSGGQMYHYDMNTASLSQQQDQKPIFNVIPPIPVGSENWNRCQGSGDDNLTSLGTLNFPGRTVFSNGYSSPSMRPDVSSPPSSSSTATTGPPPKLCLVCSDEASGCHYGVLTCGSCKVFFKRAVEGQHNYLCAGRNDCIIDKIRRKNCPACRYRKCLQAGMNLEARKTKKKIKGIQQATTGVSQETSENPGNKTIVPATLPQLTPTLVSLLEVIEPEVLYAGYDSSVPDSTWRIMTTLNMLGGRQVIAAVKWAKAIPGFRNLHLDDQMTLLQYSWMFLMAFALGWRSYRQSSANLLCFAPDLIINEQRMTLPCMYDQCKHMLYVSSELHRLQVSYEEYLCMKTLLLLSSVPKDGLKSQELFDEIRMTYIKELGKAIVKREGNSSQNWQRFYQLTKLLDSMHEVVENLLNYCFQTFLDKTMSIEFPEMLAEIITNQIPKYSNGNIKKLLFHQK
Sequence of Bile acid receptor (Homo sapiens) (Q96RI1 whole entry, looked up): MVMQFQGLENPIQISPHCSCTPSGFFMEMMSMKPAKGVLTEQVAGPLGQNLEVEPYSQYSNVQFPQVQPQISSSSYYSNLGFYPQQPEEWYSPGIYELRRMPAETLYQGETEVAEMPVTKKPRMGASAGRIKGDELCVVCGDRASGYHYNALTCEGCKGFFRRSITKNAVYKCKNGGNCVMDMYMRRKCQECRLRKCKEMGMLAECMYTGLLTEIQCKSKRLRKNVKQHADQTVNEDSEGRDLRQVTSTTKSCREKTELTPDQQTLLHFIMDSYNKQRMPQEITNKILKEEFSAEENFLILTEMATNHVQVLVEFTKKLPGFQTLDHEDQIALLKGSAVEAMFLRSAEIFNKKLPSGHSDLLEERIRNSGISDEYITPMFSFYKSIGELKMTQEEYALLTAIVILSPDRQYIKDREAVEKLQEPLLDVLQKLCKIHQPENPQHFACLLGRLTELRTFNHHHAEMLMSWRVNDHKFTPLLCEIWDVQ
Sequence of Vitamin D3 receptor (Homo sapiens) (P11473 whole entry, looked up): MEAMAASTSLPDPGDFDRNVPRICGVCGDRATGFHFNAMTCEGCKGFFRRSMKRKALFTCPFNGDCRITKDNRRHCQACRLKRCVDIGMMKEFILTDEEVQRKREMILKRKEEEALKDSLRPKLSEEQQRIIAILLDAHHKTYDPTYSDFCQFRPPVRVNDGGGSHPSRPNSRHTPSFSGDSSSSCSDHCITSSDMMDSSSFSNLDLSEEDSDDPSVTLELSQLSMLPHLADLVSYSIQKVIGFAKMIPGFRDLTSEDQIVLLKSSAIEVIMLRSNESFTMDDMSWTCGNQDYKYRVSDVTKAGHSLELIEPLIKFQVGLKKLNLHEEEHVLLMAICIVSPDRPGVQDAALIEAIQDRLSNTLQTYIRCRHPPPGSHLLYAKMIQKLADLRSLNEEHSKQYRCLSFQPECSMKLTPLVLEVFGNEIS

For the molecule `C=C(C)C(=O)OCCCCCC`, the Potency result in assay [1], in assay [2], in assay [3], in [5], in [6] and in assay [13] was “inactive” in each case. The molecule was classed as inactive in assay [4], in [7], in assay [8], in [9], in assay [11] and in assay [14]. In addition, the call in assay [15], in assay [16] and in [17] was inactive. For the same molecule, the activation in assay [10] is 8.12% (inactive). The max response in assay [12] came out at 4.68%.
As for `CC(=O)c1ccccc1[N+](=O)[O-]`, the Potency entry in assay [1], in assay [2], in assay [5], in assay [6] and in [18] was “inactive” in each case. Further, the molecule was called inactive in assay [7], in assay [8], in assay [14], in [15], in assay [16] and in [17]. The max response in assay [12] is 4.84%.
Take `CC=C(Cl)Cl`: the Potency result in [1], in [3], in [5], in assay [6] and in assay [13] was “inactive” each time. Besides, the result in assay [7], in assay [8], in assay [11], in assay [14], in assay [15] and in assay [16] was inactive. Further, the molecule was called inactive in assay [17]. Moreover, the activation in [10] is -2.89% (inactive). Besides, the max response in assay [12] turned out to be 24.9%.
For `C=Cc1ccccc1C=C`, the Potency entry in [1], in [3], in assay [5], in [6] and in [13] was “inactive” in each case. In addition, the molecule was classed as inactive in assay [4], in [7], in assay [8], in assay [9], in assay [11] and in [14]. The molecule was called inactive in assay [15], in [16] and in assay [17]. In addition, the activation in [10] was 2.03% (inactive). For the same molecule, the max response in [12] was -7.99%.
As to `Cc1cccc2ccccc12`, the Potency entry in assay [1], in [2], in assay [3], in assay [5], in [6] and in [18] was “inactive” throughout. For the same molecule, the molecule was classed as inactive in assay [4], in assay [7], in assay [8], in assay [15], in assay [16] and in assay [17].
In the case of `COC(=O)CS`, the Potency entry in [1], in assay [2], in assay [5], in [6] and in [18] was “inactive” each time. Also, the molecule was called inactive in assay [4], in assay [7], in assay [8], in [15], in assay [16] and in assay [17].
Take `Cc1cccc(C(=O)O)c1[N+](=O)[O-]`: the Potency result in [1], in assay [2], in assay [3], in assay [5], in assay [6] and in [18] was “inactive” each time. In addition, the molecule was classed as inactive in assay [4], in [7], in assay [8], in [14], in [15] and in [16]. Further, the call in assay [17] was inactive.
As to `C/C=C(/C)C#N`, the Potency entry in assay [1], in assay [2], in assay [3], in assay [5], in [6] and in assay [18] was “inactive” throughout. Further, the Potency entry in [13] is “inactive”. Besides, the call in assay [4], in [7], in [8], in [14] and in assay [16] was inactive. In addition, in assay [12], the max response was determined as 26.2%.
As for `Cc1cc(C(=O)O)ccc1[N+](=O)[O-]`, the Potency entry in assay [1], in [2], in assay [3], in assay [5] and in assay [6] was “inactive” in each case. The result in assay [7], in assay [8], in [11], in assay [14], in assay [16] and in [17] was inactive. Besides, the activation in [10] is 1.49% (inactive). In addition, the max response in assay [12] stood at 13.2%.
`O=Cc1cccc(Br)c1`: the Potency entry in assay [1], in assay [2], in assay [5], in assay [6] and in [13] was “inactive” throughout. In addition, the molecule was classed as inactive in assay [4], in [7], in assay [9], in [11], in [14] and in assay [16]. Further, the molecule was classed as inactive in assay [17]. Further, the activation in assay [10] was -2.28% (inactive). The max response in [12] was determined as 21.9%.
